Our source for the AC50 and outcome values is PubChem BioAssay (EPA / NIEHS).

Structures are written as SMILES. Several values for one entry are separate records, joined by “and”; a condition that tells them apart may be missing. Identical values can stand only once. Inconclusive results are not listed. Activity calls are given as the source filed them. How the source made its calls, unless noted: active means hit-call score of the fitted dose curve at least 0.9, where 1 is the maximum; inactive means score below 0.9.

Read-out in experiment [1]: Monocyte Chemoattractant Protein-1 (MCP1), CCL2 (gene 6347)
Nature of the experiment: BSK_SAg_MCP1: BioMAP Diversity Plus: SAg Assay for Monocyte Chemoattractant Protein-1 (MCP1) Biomarker Activity (AID 2283090). Conditions: primary human HUVEC with PBMC; actives raise or lower the signal. Summed up:
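Values derive from bidirectional fitting of ELISA-measured MCP1 against DMSO controls. Readings were taken 24 h after dosing human vascular endothelial cells co-cultured with peripheral blood mononuclear cells under superantigen stimulation.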

Read-out in experiment [2]: E-selectin (Homo sapiens) (UniProt P16581)
Description: BSK_SAg_Eselectin: BioMAP Diversity Plus: SAg Assay for Eselectin Biomarker Activity (AID 2283091). Conditions: primary human HUVEC with PBMC; actives raise or lower the signal. Summed up:
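Co-culture: HUVEC + PBMC. Dose compound; 24 h. ELISA for E-selectin. Bidirectional fit vs DMSO.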

Read-out in experiment [3]: Monokine induced gamma interferon (MIG), CXCL9 (gene 4283)
Nature of the experiment: BSK_SAg_MIG: BioMAP Diversity Plus: SAg Assay for Monokine induced gamma interferon (MIG) Biomarker Activity (AID 2283092). Conditions: primary human HUVEC with PBMC; actives raise or lower the signal. Summed up: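 Measures CXCL9 protein by ELISA in a human vascular primary-cell co-culture (umbilical vein endothelium with PBMC) 24 h after chemical addition. Activity is scored up or down from the DMSO control.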

The nature of experiment [4]: BSK_SAg_PBMCCytotoxicity: PBMC Cytotoxicity Assessment in the BioMAP Diversity Plus: SAg Assay (AID 2283093).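 Further: PBMC viability measured as Alamar Blue reduction fluorescence at 546/580 nm; fitted both ways against DMSO so a hit may be loss or gain of signal.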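 On AC50: PBMC superantigen activated with SEB plus TSST-1 one hour after compound addition.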 Conditions: primary human HUVEC with PBMC. Summed up:
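Alamar Blue reduction (6 h, ex/em 546/580 nm) read after 90 h culture of PBMC pre-dosed 1 h then stimulated with SEB plus TSST-1, 20 ng/mL each. Gain or loss of signal fitted relative to DMSO.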

Read-out in experiment [5]: Interleukin-8 (IL8), CXCL8 (gene 3576)
Description: BSK_SAg_IL8: BioMAP Diversity Plus: SAg Assay for Interleukin-8 (IL8) Biomarker Activity (AID 2283094). Conditions: primary human HUVEC with PBMC; actives raise or lower the signal. Summed up: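 Chemicals were dosed onto a human endothelial–PBMC co-culture, and IL-8 was quantified by ELISA after 24 h. Both increases and decreases were fitted relative to DMSO.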

The nature of experiment [6]: BSK_SAg_Proliferation: Cell Proliferation Assessment in the BioMAP Diversity Plus: SAg Assay (AID 2283095).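 Further: relative cell number as total protein by SRB absorbance in sub-confluent culture.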 Particulars: primary human HUVEC with PBMC. Summed up: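 Absorbance of sulforhodamine B at 560 nm reports total protein in a human vascular endothelial/PBMC co-culture after 96 h chemical exposure. Gain or loss of signal is fitted in both directions against DMSO.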

Experiment [7] has as its target human CYP1A1, CYP1A1 (gene 1543) (UniProt P04798). Nature of the experiment: NVS_ADME_hCYP1A1: NovaScreen (NVS) CYP450-related Enzyme Activity (ADME) Assay for human CYP1A1 (AID 2283100; active means hit-call score of the fitted dose curve at least 0.9, where 1 is the maximum). Summed up: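 Recombinant hCYP1A1 + fluorogenic substrate, cell-free; 1 h; fluorescence read. Single-point 10 uM (duplicate) → concentration series, max 20 uM. Acetonitrile negative control.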

Experiment [8] addresses human CYP2B6, CYP2B6 (gene 1555) (UniProt P20813). Description: NVS_ADME_hCYP2B6: NovaScreen (NVS) CYP450-related Enzyme Activity (ADME) Assay for human CYP2B6 (AID 2283101; active means hit-call score of the fitted dose curve at least 0.9, where 1 is the maximum). Summed up: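 Recombinant protein, specific fluorescent substrate, read at 1 h post-dosing. Primary: single 10 uM, duplicate; follow-up: concentration series. Activity = signal loss vs acetonitrile baseline, with positive and negative controls on every plate.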

Experiment [9] deals with human CYP2C9, CYP2C9 (gene 1559) (UniProt P11712). Description: NVS_ADME_hCYP2C9: NovaScreen (NVS) CYP450-related Enzyme Activity (ADME) Assay for human CYP2C9 (AID 2283108; active means hit-call score of the fitted dose curve at least 0.9, where 1 is the maximum). Summed up: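 Fluorescence readout of CYP2C9 activity (SF9-expressed human enzyme) at 0.75 h. The primary screen used 10 uM in duplicate, with concentration-response follow-up for actives; acetonitrile was the negative control.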

Experiment [10] deals with Cytochrome P450 2C19 (Homo sapiens) (UniProt P33261). Description: NVS_ADME_hCYP2C19: NovaScreen (NVS) CYP450-related Enzyme Activity (ADME) Assay for human CYP2C19 (AID 2283113; active means hit-call score of the fitted dose curve at least 0.9, where 1 is the maximum;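 further: potency for inhibition seen as loss of fluorescent signal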). Summed up:
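Fluorescence intensity was measured 1 hour after chemicals were added to insect-cell-derived recombinant CYP2C19 with fluorogenic substrate. Decreased signal versus acetonitrile control was taken as reduced enzyme activity; initial testing used 10 uM in duplicate.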

For experiment [11], the target named is rat CYP2A2, Cyp2a2 (gene 24895) (UniProt P15149). Description: NVS_ADME_rCYP2A2: NovaScreen (NVS) CYP450-related Enzyme Activity (ADME) Assay for rat CYP2A2 (AID 2283116; active means hit-call score of the fitted dose curve at least 0.9, where 1 is the maximum). Summed up: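 Compounds first tested in duplicate at 10 uM, then in singleton concentration series up to 20 uM when over threshold. Activity of the recombinant enzyme read by fluorescence at 0.2 h, normalised to acetonitrile vehicle.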

Experiment [12] addresses rat CYP2C11, Cyp2c11 (gene 29277) (UniProt P08683). Nature of the experiment: NVS_ADME_rCYP2C11: NovaScreen (NVS) CYP450-related Enzyme Activity (ADME) Assay for rat CYP2C11 (AID 2283118; active means hit-call score of the fitted dose curve at least 0.9, where 1 is the maximum). Summed up:
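Screened first at 10 uM in duplicate, hits followed by concentration-response. Recombinant rat enzyme activity monitored by fluorescence 0.33 h post-dosing, normalised to acetonitrile negative control.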

The test system of another experiment is rat CYP2C6, gene 293989. Nature of the experiment: NVS_ADME_rCYP2C6: NovaScreen (NVS) CYP450-related Enzyme Activity (ADME) Assay for rat CYP2C6 (AID 2283120; active means hit-call score of the fitted dose curve at least 0.9, where 1 is the maximum). Summed up: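 Compounds first tested in duplicate at 10 uM, hits (e.g. 30% inhibition) re-run in singleton dose series to a 20 uM top concentration. Enzyme activity of recombinant rat CYP2C6 measured via fluorescent substrate turnover after 1 h; acetonitrile baseline.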

The nature of experiment [13]: BSK_SAg_SRB: Viability Assessment in the BioMAP Diversity Plus: SAg Assay (AID 2283096).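 Further: cells read one day after compound addition; hits may be either gain or loss of signal compared with DMSO.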 Conditions: primary human HUVEC with PBMC. Summed up: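 SRB absorbance at 560 nm served as the viability read-out. Cells (HUVEC plus peripheral blood mononuclear cells) were TCA-fixed and stained 24 h post-dosing; activity fitted in both directions against DMSO controls.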
The target in experiment [14] is human CYP2D6, CYP2D6 (gene 1565) (UniProt P10635). Description: NVS_ADME_hCYP2D6: NovaScreen (NVS) CYP450-related Enzyme Activity (ADME) Assay for human CYP2D6 (AID 2283107; active means hit-call score of the fitted dose curve at least 0.9, where 1 is the maximum). Summed up: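 Insect-cell recombinant enzyme + fluorogenic substrate, cell-free; 1 h incubation; fluorescence intensity readout. Acetonitrile = neg. ctrl/baseline. Single-point 10 uM, duplicate; follow-up concentration series.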

The target in experiment [15] is human CYP19A1, CYP19A1 (gene 1588) (UniProt P11511). Nature of the experiment: NVS_ADME_hCYP19A1: NovaScreen (NVS) CYP450-related Enzyme Activity (ADME) Assay for human CYP19A1 (AID 2283098; active means hit-call score of the fitted dose curve at least 0.9, where 1 is the maximum;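 on AC50: potency for inhibitors seen as loss of fluorescent enzyme signal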). Summed up:
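Primary testing was in duplicate at a single 10 uM concentration, with actives followed up in concentration-response series. Fluorescence read-out of recombinant enzyme activity at 0.5 h, cell-free. Acetonitrile was the negative-control baseline.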

In experiment [16] the target is Cytochrome P450 3A4 (Homo sapiens) (UniProt P08684). Nature of the experiment: NVS_ADME_hCYP3A4: NovaScreen (NVS) CYP450-related Enzyme Activity (ADME) Assay for human CYP3A4 (AID 2283110; active means hit-call score of the fitted dose curve at least 0.9, where 1 is the maximum). Summed up:
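Compounds screened in duplicate at 10 uM, with follow-up concentration-response for actives, against insect-cell-expressed recombinant enzyme. Activity read by fluorescence 0.33 h after dosing; loss of signal versus acetonitrile control indicates inhibition.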

human CYP2C9, CYP2C9 (gene 1559), sequence (P11712 whole entry, looked up): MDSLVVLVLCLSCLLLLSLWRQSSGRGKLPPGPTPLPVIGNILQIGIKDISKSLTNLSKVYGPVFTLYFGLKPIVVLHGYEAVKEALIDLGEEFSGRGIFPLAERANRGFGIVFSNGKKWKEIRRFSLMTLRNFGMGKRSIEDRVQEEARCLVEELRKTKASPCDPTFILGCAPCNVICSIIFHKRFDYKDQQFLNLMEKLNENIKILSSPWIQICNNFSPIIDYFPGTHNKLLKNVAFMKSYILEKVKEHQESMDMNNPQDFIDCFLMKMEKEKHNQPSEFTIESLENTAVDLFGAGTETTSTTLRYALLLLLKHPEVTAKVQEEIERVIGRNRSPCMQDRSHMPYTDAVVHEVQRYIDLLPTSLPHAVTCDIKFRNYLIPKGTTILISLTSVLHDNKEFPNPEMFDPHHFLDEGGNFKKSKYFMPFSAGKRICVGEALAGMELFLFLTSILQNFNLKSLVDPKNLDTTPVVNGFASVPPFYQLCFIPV
E-selectin (Homo sapiens), sequence (P16581 whole entry, looked up): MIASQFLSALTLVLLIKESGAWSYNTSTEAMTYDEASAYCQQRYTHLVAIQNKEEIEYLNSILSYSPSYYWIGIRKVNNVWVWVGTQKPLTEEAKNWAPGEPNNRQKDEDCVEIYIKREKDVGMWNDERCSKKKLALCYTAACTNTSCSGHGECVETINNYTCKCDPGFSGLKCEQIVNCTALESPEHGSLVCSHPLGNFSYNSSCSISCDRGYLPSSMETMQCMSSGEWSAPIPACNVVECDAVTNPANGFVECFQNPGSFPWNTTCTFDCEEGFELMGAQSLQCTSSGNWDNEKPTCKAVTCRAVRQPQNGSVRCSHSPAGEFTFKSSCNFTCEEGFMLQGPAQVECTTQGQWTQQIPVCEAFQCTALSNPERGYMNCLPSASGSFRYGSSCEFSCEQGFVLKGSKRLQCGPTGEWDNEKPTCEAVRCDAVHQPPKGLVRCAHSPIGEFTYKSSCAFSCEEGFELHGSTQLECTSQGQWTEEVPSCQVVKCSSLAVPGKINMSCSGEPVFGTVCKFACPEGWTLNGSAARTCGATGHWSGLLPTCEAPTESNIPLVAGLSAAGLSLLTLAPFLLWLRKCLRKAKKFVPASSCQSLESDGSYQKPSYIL
rat CYP2A2, Cyp2a2 (gene 24895), sequence (P15149 whole entry, looked up): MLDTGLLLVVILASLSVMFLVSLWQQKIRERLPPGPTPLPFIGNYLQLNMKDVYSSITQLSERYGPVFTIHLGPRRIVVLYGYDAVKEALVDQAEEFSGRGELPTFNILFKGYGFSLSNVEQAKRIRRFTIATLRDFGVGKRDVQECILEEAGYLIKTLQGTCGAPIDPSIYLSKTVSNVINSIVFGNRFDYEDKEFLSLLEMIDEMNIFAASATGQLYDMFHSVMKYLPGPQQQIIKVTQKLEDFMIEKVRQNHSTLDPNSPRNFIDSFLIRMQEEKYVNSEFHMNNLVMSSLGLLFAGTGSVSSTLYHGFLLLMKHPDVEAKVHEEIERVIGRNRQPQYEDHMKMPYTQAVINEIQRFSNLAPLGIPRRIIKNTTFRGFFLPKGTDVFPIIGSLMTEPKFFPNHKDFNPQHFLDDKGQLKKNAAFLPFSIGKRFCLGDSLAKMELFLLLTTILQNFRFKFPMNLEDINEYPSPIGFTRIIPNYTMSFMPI
human CYP1A1, CYP1A1 (gene 1543), sequence (P04798 whole entry, looked up): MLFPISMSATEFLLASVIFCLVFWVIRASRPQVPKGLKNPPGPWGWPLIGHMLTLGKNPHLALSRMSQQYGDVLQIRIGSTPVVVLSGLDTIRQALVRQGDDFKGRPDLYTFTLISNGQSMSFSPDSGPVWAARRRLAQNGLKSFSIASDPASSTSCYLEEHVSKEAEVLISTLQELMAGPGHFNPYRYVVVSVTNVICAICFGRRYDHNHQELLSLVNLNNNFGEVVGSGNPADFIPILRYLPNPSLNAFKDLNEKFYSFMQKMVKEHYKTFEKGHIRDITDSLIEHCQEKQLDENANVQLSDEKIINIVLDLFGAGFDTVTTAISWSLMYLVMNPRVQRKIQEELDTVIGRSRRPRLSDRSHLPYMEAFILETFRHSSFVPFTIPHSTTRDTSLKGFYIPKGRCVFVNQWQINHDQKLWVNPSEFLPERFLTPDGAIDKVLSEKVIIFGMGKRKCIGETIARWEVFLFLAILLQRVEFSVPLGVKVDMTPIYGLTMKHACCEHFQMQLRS
human CYP19A1, CYP19A1 (gene 1588), sequence (P11511 whole entry, looked up): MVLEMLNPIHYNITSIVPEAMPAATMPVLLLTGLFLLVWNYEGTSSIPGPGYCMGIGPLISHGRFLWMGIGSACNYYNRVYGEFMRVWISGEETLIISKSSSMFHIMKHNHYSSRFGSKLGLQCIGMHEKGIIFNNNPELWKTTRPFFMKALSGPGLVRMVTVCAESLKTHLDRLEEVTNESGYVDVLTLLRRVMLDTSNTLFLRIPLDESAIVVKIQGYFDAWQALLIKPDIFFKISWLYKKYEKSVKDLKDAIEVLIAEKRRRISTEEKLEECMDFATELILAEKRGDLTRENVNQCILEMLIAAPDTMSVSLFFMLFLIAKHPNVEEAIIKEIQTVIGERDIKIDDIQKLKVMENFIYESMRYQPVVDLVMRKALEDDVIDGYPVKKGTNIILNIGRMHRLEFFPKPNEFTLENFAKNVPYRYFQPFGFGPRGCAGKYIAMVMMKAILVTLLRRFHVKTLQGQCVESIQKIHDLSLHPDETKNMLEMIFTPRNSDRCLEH
rat CYP2C11, Cyp2c11 (gene 29277), sequence (P08683 whole entry, looked up): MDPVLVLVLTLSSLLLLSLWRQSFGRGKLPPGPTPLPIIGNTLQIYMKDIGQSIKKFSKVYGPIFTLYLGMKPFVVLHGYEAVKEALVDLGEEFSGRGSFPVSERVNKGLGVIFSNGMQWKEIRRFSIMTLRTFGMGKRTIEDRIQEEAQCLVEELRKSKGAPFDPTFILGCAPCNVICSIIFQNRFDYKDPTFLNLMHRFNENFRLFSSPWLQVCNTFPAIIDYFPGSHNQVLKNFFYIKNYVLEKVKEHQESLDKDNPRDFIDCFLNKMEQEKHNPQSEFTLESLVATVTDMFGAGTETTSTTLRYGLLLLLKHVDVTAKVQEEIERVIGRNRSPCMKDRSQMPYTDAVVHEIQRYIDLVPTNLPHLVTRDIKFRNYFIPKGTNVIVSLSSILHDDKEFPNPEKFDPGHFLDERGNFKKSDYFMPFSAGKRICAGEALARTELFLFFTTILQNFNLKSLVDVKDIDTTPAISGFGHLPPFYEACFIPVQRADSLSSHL
human CYP2B6, CYP2B6 (gene 1555), sequence (P20813 whole entry, looked up): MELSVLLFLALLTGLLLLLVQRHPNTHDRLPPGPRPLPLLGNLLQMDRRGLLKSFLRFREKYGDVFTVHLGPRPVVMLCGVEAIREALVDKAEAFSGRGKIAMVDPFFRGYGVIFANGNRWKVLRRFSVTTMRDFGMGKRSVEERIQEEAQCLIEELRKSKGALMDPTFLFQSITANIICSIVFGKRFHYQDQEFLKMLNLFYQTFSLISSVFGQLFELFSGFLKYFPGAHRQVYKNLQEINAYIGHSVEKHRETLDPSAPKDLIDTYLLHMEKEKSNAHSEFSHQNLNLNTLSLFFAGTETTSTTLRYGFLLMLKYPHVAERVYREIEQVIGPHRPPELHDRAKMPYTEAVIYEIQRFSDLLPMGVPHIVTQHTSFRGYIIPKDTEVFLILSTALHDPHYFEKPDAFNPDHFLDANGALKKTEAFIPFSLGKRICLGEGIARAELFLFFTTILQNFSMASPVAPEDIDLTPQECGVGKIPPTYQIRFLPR
Cytochrome P450 3A4 (Homo sapiens), sequence (P08684 whole entry, looked up): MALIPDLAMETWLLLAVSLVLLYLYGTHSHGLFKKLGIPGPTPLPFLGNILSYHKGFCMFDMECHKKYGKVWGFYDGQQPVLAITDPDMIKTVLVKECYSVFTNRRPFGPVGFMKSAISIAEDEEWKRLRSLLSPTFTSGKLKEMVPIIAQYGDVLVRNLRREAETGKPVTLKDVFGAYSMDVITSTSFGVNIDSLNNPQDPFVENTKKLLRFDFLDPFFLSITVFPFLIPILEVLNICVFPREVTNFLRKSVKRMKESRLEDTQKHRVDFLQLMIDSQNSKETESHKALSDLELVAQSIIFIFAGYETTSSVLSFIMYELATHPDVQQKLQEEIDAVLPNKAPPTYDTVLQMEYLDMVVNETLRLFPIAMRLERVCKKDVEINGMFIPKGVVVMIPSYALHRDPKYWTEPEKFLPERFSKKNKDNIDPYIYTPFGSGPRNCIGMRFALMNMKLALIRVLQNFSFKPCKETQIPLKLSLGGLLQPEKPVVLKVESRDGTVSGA
human CYP2D6, CYP2D6 (gene 1565), sequence (P10635 whole entry, looked up): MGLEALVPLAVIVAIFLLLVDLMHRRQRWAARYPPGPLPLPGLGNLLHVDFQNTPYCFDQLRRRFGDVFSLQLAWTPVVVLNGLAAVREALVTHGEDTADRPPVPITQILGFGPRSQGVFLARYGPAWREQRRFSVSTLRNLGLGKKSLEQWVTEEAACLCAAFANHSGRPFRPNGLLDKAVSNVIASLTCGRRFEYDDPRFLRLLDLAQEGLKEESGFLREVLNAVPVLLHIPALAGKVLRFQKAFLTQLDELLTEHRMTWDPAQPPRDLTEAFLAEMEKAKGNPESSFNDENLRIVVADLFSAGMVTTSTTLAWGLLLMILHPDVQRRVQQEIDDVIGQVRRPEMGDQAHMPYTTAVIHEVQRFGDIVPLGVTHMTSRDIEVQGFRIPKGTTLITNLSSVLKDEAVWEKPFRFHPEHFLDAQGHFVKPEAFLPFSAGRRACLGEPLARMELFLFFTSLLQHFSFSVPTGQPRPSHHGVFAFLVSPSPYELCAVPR

A word on the AC50: it is the concentration giving half of the maximal activity seen. With `C#C[C@]1(O)CC[C@H]2[C@@H]3CCc4cc(O)ccc4[C@H]3CC[C@@]21C`, the AC50 was 5.56 µM (active) in experiment [1]; 5.51 µM (active) in experiment [6]; 6.68 µM (active) and 7.82 µM (active) and 6.49 µM (active) in experiment [9]; 1.02 µM (active) and 2.09 µM (active) and 1.18 µM (active) in [10]; 785 nM (active) and 1.44 µM (active) and 680 nM (active) in [11]; 2.5 µM (active) and 2.81 µM (active) and 1.76 µM (active) in experiment [12]. In addition, in the experiment with rat CYP2C6, gene 293989, the AC50 was 1.43 µM (active) and 2.55 µM (active) and 1.67 µM (active). Also, the outcome in experiment [2], in experiment [3], in experiment [4], in [5], in experiment [7] and in experiment [8] was inactive.
On to `O=C1OC2(c3ccc(O)cc3Oc3cc(O)ccc32)c2ccccc21`, for which the result in experiment [1], in [2], in [3], in [4], in experiment [5] and in experiment [13] was inactive. In addition, the half-maximal activity concentration (AC50) in experiment [6] is 1.02 µM (active).
Take `CCCCN(CCO)CCO`: the result in experiment [1], in [2], in [3], in experiment [4], in [5] and in experiment [6] was inactive.
With `CC(C)Cc1ccc(C(C)C(=O)O)cc1` (centres undefined), the result in [1], in experiment [2], in [3], in experiment [4], in [5] and in experiment [6] was inactive. The molecule was called inactive in experiment [14].
`CCOC(=O)CCCCCCCCC(=O)OCC`: the outcome in [1], in experiment [2], in experiment [3], in [4], in experiment [5] and in experiment [6] was inactive. Further, the result in experiment [13] was inactive.
Regarding `CC=CC(=O)C1=C(C)C=CCC1(C)C`, the result in experiment [1], in experiment [2], in [3], in experiment [4] and in experiment [6] was inactive. Further, the AC50 in experiment [5] is 0.016 µM (active).
With `CCCCCCCCOC(=O)c1ccc(O)cc1`, the AC50 in experiment [15] was 7.86 µM (active).
For `CC(C)(C)c1cccc(O)c1`, the outcome in experiment [1], in experiment [2], in [3], in experiment [4], in experiment [5] and in [6] was inactive.
As to `C=C(C)C(=O)OCCC(F)(F)C(F)(F)C(F)(F)C(F)(F)C(F)(F)C(F)(F)C(F)(F)C(F)(F)F`, the outcome in experiment [1], in experiment [2], in experiment [3], in experiment [4], in experiment [5] and in [6] was inactive.
With `CC(=O)C1=C(C)[C@@H]2C[C@@]3(C1)[C@H](C)CC[C@H]3C2(C)C`, the result in [15] was inactive.
As to `Nc1ccc(N)c([N+](=O)[O-])c1`, the outcome in experiment [1], in [2], in experiment [3], in experiment [5] and in [6] was inactive.
For the molecule `O=C(c1ccc(OCCN2CCCCC2)cc1)c1c(-c2ccc(O)cc2)sc2cc(O)ccc12`, the AC50 was 30.7 µM (active) in [1]; 37.4 µM (active) in experiment [2]; 34.7 µM (active) in [3]; 26.2 µM (active) in experiment [4]; 28.9 µM (active) in [5]; 14.6 µM (active) in experiment [6]. In addition, the AC50 in experiment [15] is 4.25 µM (active) [middle of 4 runs]; in [7], 6.33 µM (active). Further, the outcome in experiment [16] was inactive.
